A short description of test [1]: qHTS assay to identify small molecule agonists of the sonic hedgehog signaling (Shh) pathway (AID 1259368).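 Also: NIH/3T3-derived 3T3Gli1-Luc cells carrying a stable Gli1-driven firefly luciferase reporter; series mostly up to about 92 µM; nearly all actives have a fitted effect of over 15% in size.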 Put shortly:
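3T3Gli1-Luc (NIH/3T3 clone, stable Gli1-Luc); 4 hr pre-incubation, then cpd in DMSO 24 hr, 37 C/5% CO2; luciferase reagent 30 min RT; luminescence.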
On the technique in general: In qHTS, concentration-response curves come from the screen itself.

The nature of test [2]: qHTS assay to identify small molecule antagonists of the sonic hedgehog signaling (Shh) pathway (AID 1259369). Also: nearly all actives have a fitted effect of over 45% in size. Put shortly:
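3T3Gli1-Luc, conditioned-medium-stimulated, 24hr cpd, 37C/5% CO2; Gli1-driven firefly Luc luminescence after 30min RT with luciferase reagent. Cells plated 4hr before cpd.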

Test [3] in a line: qHTS assay to identify small molecule agonists of the estrogen receptor beta (ER-beta) signaling pathway - cell viability counter screen (AID 1259380; active = well fitted curve in the direction sought with a large enough effect in the repeat runs; an effect the other way counts as inactive or inconclusive; also: nearly all actives have a fitted effect of over 30% in size; also: potency is read from the fitted curve at half-maximal effect). The method, boiled down: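 HEK293T ER-beta-UAS-bla; 2% CS-FBS; 6 hr pre-plate, 16 hr cpd at 37C/5% CO2; LiveBLAzer read first, then CellTiter-Glo 30 min RT, luminescence.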
Test [4] can be described thus: qHTS assay to identify small molecule antagonists of the estrogen receptor beta (ER-beta) signaling pathway - cell viability counter screen (AID 1259382; active = well fitted curve in the direction sought with a large enough effect in the repeat runs; an effect the other way counts as inactive or inconclusive; also: series mostly up to about 92 µM; nearly all actives have a fitted effect of over 55% in size). Put shortly: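 Cells: ER-beta-UAS-bla HEK293T, 2,000/well, 2% CS-FBS, 6 hr settle. Cpd + E2 (1nM final), 16 hr, 37C/5% CO2. Bla FRET substrate 2 hr RT, then CellTiter-Glo 30 min RT, luminescence.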
A short description of test [5]: qHTS assay to identify small molecule agonists or antagonists of the thyroid stimulating hormone receptor (TSHR) signaling pathway - wild type cell line counter screen (AID 1259384). Put shortly:
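Wild-type Hek293 cells, 800/well, 18 h at 37C, then compound with Ro20-1724 for 30 min RT. cAMP by HTRF (cAMP-d2/anti-cAMP cryptate), 1 h RT, fluorescence read. 15 concentrations, triplicates.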

The target of test [6] is Thyrotropin receptor (Homo sapiens) (UniProt P16473). The experiment in a line: qHTS assay to identify small molecule antagonists of the thyroid stimulating hormone receptor (TSHR) signaling pathway (AID 1259385). Also: nearly all actives have a fitted effect of over 20% in size. The method, boiled down:
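TSHR-HEK293 cells (800/well) plated 18 h, then compounds with Ro20-1724 and TSH at 1.5 ng/mL final, 30 min at room temperature. cAMP quantified by HTRF (cAMP-d2/anti-cAMP-cryptate, 1 h); 15 concentrations in triplicate.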

Test [7] in a line: qHTS assay to identify small molecule agonists of the estrogen receptor alpha (ER-alpha) signaling pathway in the presence of an antagonist - cell viability counter screen (AID 1259386; active = well fitted curve in the direction sought with a large enough effect in the repeat runs; an effect the other way counts as inactive or inconclusive;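 also: series mostly up to about 92 µM; cells exposed to compounds for 22 h at 37 °C before the viability read; nearly all actives have a fitted effect of over 30% in size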). The method, boiled down:
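VM7Luc4E2, stripped-serum pre-culture 5 d; 24hr plating; +ICI-182,780 10.0nM final; cpds 15 conc, 22hr, 37C/5% CO2; CellTiter-Fluor added at 21hr, fluorescence 1hr later.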

In test [8] the target is Progesterone receptor (Homo sapiens) (UniProt P06401). In words: qHTS assay to identify small molecule agonists of the progesterone receptor (PR) signaling pathway (AID 1346784). Also: nearly all actives have a fitted effect of over 30% in size. The method, boiled down:
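Compounds were tested for PR agonism in HEK 293T cells bearing a beta-lactamase gene under UAS control. Treatment lasted 16 hr at 37C; signal came from fluorescence of a FRET substrate.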

Test [9] shares this target. In words: qHTS assay to identify small molecule antagonists of the progesterone receptor (PR) signaling pathway (AID 1346795; active = well fitted inhibition curve with a large enough effect in the signal ratio in the repeat runs, not every such curve was filed as active; the % refers to the signal ratio). The method, boiled down:
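In HEK293T cells bearing the PR-UAS-bla reporter, compound effects on promegestone-driven (1 nM) beta-lactamase expression are assessed after 16 hr using a fluorescent FRET substrate incubated 2 hr at room temperature.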

Test [10] is described as follows: qHTS assay to identify small molecule antagonists of the progesterone receptor (PR) signaling pathway - cell viability counter screen (AID 1346798; active = well fitted curve in the direction sought with a large enough effect in the repeat runs; an effect the other way counts as inactive or inconclusive; also: nearly all actives have a fitted effect of over 50% in size; also: potency is read from the fitted curve at half-maximal effect; as to activity change, negative = cytotoxicity: series mostly up to about 92 µM). Put shortly: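 Following a 4 hr attachment, PR-UAS-bla HEK293T cells in charcoal-stripped FBS medium were exposed to compounds with R5020 for 16 hr; CellTiter-Glo was added and luminescence read after 30 min at room temperature.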

A short description of test [11]: qHTS assay to identify small molecule antagonists of the TGF-beta/Smad signaling pathway - cell viability counter screen (AID 1346824; active = well fitted curve in the direction sought with a large enough effect in the repeat runs; an effect the other way counts as inactive or inconclusive; also: nearly all actives have a fitted effect of over 50% in size). The method, boiled down:
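SBE-bla HEK 293T cells, incubated overnight, then compound plus 0.25 ng/mL TGF-beta1 (stock added) for 5 hr at 37 C. Viability was read in the same wells by CellTiter-Glo luminescence after 30 min at room temperature.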

The nature of test [12]: qHTS assay to identify small molecule agonists of the TGF-beta/Smad signaling pathway - cell viability counter screen (AID 1346829; active = well fitted curve in the direction sought with a large enough effect in the repeat runs; an effect the other way counts as inactive or inconclusive; also: top concentration of the series differs between compounds; nearly all actives have a fitted effect of over 45% in size). The method, boiled down: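 Same-well cytotoxicity: CellTiter-Glo added after the 2 hr room-temperature beta-lactamase substrate step, luminescence measured 30 min later; cells had 5 hr of compound at 37 C.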
The nature of test [13]: qHTS assay to identify small molecule agonists of the TGF-beta/Smad signaling pathway (AID 1346859; active = well fitted activation curve with a large enough effect in the signal ratio in the repeat runs, not every such curve was filed as active; the % refers to the signal ratio; also: series mostly up to about 77 µM). Put shortly:
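Each well held 4,000 SBE-bla HEK 293T cells incubated overnight before compound addition; 5 hr later the cleavable FRET substrate went on for 2 hr at room temperature, and fluorescence was read at two emissions.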

For test [14], the target named is Thyrotropin-releasing hormone receptor (Homo sapiens) (UniProt P34981). In words: qHTS assay to identify small molecule antagonists of the thyrotropin-releasing hormone receptor (TRHR) signaling pathway (AID 1346877; active = well fitted inhibition curve with a large enough effect in the repeat runs, not every such curve was filed as active; also: series mostly up to about 51 µM). The method, boiled down:
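Intracellular calcium fluorescence, read kinetically every second over 3 min, reports TRH-evoked signalling in HEK293 cells carrying TRHR. Test compounds were added 5 min ahead of a 1 nM TRH challenge.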

Test [15] addresses Androgen receptor (Homo sapiens) (UniProt P10275). The experiment in a line: qHTS assay to identify small molecule agonists of the androgen receptor (AR) signaling pathway in the presence of an antagonist (AID 1259381). Also: nearly all actives have a fitted effect of over 15% in size. The method, boiled down:
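MDA-kb2 cells, 3,000/well, rested 5hr at 37C/0% CO2 → nilutamide 3.0uM final or buffer → compounds, 15 conc. → 16hr at 37C → ONE-Glo, 30min RT → luminescence.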

Test [16] addresses Estrogen receptor (Homo sapiens) (UniProt P03372). In words: qHTS assay to identify small molecule agonists of the estrogen receptor alpha (ER-alpha) signaling pathway in the presence of an antagonist (AID 1259383). Also: top concentration of the series differs between compounds; nearly all actives have a fitted effect of over 15% in size. The method, boiled down:
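VM7Luc4E2, endog. ER-alpha + 4×ERE-luc; charcoal-stripped FBS, phenol red-free, 5 d; 24hr plating; +10.0nM ICI-182,780 (final); cpds 15 conc, 22hr, 37C/5% CO2; ONE-Glo luminescence.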

Test [17] is described as follows: qHTS assay to identify small molecule agonists of the progesterone receptor (PR) signaling pathway - cell viability counter screen (AID 1346799). Also: nearly all actives have a fitted effect of over 45% in size. Also: potency is read from the fitted curve at half-maximal effect. The method, boiled down:
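Here, 3,000 PR-UAS-bla HEK293T cells per well were treated with compounds for 16 hr after a 6 hr preincubation at 37C and 5% CO2; cell viability is the CellTiter-Glo luminescence signal.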

Test [18] is described as follows: qHTS assay to identify small molecule agonists of the androgen receptor (AR) signaling pathway in the presence of an antagonist - cell viability counter screen (AID 1259379; active = well fitted curve in the direction sought with a large enough effect in the repeat runs; an effect the other way counts as inactive or inconclusive;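 also: MDA-kb2 human breast cancer cells carrying an MMTV luciferase reporter; series mostly up to about 92 µM; nearly all actives have a fitted effect of over 25% in size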). Put shortly:
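Cells: MDA-kb2 (MMTV-luc, AR and GR elements), 3,000/well, 5 hr settle. Added: nilutamide 3.0uM final, then compounds (15 conc.). Incubation: 16 hr, 37C, no CO2. Read-out: CellTiter-Fluor, 1 hr, fluorescence.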

Test [19] addresses Estrogen receptor beta (Homo sapiens) (UniProt Q92731). The experiment in a line: qHTS assay to identify small molecule agonists of the estrogen receptor beta (ER-beta) signaling pathway (AID 1259377; active = well fitted activation curve with a large enough effect in the signal ratio in the repeat runs, not every such curve was filed as active; the % refers to the signal ratio). Put shortly: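 Read-out: beta-lactamase FRET fluorescence. Cell line: ER-beta-UAS-bla HEK293T in 2% charcoal-stripped FBS. Exposure: 16 hr at 37C. Substrate step: 2 h at room temperature.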

The target is the same in test [20]. The experiment in a line: qHTS assay to identify small molecule antagonists of the estrogen receptor beta (ER-beta) signaling pathway (AID 1259378; active = well fitted inhibition curve with a large enough effect in the signal ratio in the repeat runs, not every such curve was filed as active; the % refers to the signal ratio). Put shortly: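 ER-beta-UAS-bla HEK293T cells in 2% charcoal-stripped FBS medium treated with compound plus 1nM final 17-beta-estradiol for 16 hr at 37C. Beta-lactamase reporter read by FRET substrate fluorescence after 2 hours at room temperature.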

Values without a mark were called inactive. Results filed as inconclusive are left out. Calls of active or inactive are those of the source. Unless noted, calls follow the shape of the full dose curve.
% is scaled to controls: 0 for no effect and ±100 for the full control effect.

Chain of Thyrotropin-releasing hormone receptor (Homo sapiens) (P34981 whole entry, looked up): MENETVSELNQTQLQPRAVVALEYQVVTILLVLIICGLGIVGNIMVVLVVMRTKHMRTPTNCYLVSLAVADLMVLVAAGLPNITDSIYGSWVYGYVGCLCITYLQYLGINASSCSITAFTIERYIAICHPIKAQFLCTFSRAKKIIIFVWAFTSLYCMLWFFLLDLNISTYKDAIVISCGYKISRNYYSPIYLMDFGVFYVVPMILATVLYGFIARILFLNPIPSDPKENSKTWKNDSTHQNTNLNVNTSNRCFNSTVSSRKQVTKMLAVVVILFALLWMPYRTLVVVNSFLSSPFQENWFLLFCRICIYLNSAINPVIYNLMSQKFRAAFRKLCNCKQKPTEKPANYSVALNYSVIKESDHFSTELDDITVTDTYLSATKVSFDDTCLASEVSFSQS
Chain of Estrogen receptor (Homo sapiens) (P03372 whole entry, looked up): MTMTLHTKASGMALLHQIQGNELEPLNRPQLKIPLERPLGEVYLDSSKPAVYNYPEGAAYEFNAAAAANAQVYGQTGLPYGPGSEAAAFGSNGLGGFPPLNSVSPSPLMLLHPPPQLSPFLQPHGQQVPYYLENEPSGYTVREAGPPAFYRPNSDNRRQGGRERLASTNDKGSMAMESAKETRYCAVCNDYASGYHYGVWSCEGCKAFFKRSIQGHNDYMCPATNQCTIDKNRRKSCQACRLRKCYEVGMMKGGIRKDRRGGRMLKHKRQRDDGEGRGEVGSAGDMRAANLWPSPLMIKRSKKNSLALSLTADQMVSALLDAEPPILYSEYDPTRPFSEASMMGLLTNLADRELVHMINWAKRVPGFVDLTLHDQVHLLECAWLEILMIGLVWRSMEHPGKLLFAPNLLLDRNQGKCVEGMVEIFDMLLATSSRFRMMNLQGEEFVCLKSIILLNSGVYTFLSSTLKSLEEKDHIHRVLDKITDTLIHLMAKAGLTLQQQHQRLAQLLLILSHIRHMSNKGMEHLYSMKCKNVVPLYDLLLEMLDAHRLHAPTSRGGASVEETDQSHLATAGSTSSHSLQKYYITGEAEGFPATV
Chain of Progesterone receptor (Homo sapiens) (P06401 whole entry, looked up): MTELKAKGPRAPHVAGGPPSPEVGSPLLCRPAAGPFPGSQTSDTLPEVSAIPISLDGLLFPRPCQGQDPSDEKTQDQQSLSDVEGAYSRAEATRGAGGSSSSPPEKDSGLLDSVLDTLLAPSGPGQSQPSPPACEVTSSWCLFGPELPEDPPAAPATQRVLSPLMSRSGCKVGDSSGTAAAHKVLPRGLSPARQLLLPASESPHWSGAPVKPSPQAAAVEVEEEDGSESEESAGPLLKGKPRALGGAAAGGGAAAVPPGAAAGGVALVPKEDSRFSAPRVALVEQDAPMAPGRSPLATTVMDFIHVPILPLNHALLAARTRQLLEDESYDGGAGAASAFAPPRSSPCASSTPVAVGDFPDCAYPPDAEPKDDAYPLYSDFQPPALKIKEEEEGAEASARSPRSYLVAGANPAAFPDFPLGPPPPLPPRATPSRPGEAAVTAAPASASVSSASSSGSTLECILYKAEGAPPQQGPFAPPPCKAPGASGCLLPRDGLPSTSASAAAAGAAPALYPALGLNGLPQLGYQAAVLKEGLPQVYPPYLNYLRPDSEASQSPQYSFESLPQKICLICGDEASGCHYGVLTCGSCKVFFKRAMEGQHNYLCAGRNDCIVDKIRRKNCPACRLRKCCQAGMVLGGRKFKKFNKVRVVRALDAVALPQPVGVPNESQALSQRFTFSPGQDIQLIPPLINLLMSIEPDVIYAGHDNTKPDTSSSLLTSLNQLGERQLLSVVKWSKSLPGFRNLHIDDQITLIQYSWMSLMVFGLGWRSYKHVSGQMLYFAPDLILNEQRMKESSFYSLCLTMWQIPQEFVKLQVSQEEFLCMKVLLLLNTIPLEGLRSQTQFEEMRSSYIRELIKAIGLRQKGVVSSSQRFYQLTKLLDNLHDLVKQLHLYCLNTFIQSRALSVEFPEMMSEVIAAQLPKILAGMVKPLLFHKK
Chain of Thyrotropin receptor (Homo sapiens) (P16473 whole entry, looked up): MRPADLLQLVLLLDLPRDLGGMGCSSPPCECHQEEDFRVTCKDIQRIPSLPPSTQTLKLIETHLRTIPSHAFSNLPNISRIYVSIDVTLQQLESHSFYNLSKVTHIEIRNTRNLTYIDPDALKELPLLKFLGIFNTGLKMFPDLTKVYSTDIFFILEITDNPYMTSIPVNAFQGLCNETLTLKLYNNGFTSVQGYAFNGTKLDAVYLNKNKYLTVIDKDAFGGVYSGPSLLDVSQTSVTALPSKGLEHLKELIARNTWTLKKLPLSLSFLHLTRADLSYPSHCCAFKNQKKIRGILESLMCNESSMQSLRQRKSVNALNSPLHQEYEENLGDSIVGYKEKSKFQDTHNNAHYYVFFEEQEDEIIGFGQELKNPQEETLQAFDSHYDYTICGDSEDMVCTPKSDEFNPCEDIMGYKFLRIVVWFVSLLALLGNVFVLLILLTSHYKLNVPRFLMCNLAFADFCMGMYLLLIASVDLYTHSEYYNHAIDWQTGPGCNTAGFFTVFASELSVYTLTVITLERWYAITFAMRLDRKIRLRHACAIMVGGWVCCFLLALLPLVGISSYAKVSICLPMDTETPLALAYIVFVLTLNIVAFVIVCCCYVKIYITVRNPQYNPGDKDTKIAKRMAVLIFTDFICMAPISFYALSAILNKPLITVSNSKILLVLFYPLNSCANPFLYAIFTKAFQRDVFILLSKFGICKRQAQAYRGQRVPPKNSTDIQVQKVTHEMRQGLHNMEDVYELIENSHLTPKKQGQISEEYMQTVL
Chain of Estrogen receptor beta (Homo sapiens) (Q92731 whole entry, looked up): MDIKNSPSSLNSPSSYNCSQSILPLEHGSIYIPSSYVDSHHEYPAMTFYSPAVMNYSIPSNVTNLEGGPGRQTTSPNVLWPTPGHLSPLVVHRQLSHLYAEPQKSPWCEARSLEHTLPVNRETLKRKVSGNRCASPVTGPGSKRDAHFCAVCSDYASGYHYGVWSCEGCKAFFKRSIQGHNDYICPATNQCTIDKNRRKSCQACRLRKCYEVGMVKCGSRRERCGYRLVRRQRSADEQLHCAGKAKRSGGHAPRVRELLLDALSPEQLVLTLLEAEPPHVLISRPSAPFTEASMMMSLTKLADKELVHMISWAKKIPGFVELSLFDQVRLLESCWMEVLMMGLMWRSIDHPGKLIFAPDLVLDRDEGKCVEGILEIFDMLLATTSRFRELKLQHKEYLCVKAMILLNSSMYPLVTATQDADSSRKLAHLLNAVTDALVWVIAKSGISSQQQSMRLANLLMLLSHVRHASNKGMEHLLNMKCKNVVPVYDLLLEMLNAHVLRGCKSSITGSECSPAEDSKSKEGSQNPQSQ
Chain of Androgen receptor (Homo sapiens) (P10275 whole entry, looked up): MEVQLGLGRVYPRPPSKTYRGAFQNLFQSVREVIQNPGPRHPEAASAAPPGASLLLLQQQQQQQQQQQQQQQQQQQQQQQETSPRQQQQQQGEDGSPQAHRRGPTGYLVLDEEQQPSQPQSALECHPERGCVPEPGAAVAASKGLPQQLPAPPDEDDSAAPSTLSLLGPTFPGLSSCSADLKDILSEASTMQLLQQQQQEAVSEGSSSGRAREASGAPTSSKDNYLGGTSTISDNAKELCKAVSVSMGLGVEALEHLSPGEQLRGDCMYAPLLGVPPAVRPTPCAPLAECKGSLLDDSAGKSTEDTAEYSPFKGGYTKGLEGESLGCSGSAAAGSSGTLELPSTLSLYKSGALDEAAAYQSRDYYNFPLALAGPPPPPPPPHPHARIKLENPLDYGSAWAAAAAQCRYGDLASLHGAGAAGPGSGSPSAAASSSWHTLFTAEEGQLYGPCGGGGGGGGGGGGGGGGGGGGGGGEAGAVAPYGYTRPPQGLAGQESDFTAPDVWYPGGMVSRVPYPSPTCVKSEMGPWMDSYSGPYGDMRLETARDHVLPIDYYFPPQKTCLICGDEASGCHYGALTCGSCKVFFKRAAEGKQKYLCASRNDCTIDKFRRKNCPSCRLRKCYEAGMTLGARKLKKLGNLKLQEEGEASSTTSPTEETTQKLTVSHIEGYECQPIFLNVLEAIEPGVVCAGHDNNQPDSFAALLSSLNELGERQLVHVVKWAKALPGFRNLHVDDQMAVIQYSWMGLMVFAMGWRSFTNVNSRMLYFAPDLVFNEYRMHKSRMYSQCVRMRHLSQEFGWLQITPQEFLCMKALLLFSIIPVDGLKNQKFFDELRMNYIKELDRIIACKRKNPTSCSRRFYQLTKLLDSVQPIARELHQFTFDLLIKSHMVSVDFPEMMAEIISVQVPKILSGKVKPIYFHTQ

Take `O=C1OC[C@H](Cc2cccc(O)c2)[C@H]1Cc1cccc(O)c1`: the Potency entry in test [1], in [2], in test [3], in test [4], in [5] and in test [6] was “inactive” throughout. In addition, the Potency entry in [7], in test [8], in test [9], in [10], in test [12] and in test [13] was “inactive” throughout. In addition, the call in [11] and in test [14] was inactive.
Regarding `Nc1ccc(NC(=O)c2ccc(N)cc2)cc1`, the Potency result in test [1], in [2], in [15], in [16], in test [7] and in test [9] was “inactive” in each case. Further, the Potency result in test [10], in [12] and in [13] was “inactive” in each case. The Potency in [3] and in [17] was 54.5 µM (active) each time. For the same molecule, the molecule was classed as inactive in [14].
For `CC(=O)C(C)=O`, the Potency entry in test [1], in test [2], in test [3], in test [4], in test [5] and in [6] was “inactive” in each case. For the same molecule, the Potency result in test [7], in test [8], in [17], in test [12] and in test [13] was “inactive” in each case.
Turning to `c1ccc2sc(SSc3nc4ccccc4s3)nc2c1`, in [1], the activity change is 1.97% [at 18.9 µM, active compounds read high]. For the same molecule, the activity change, negative = inhibition was 7.11% [at 19 µM] in [2], 2.43% [at 19 µM] in test [6] and -9.57% [at 18.9 µM] in [9]. The activity change, negative = cytotoxicity in test [18] is 5.77% [at 19 µM]; in test [3], -1.6% [at 19 µM]; in [7], 9.75% [at 19 µM]; in test [10] it was -0.0474% [at 18.9 µM]; in test [17], 5.24% [at 19 µM]; in test [12], 25.5% [at 15.8 µM]. For the same molecule, the activation was 2.07% [at 19 µM] in test [16], -1.06% [at 19 µM] in test [8] and 3.56% [at 15.8 µM] in test [13]. Further, in [5], the cAMP activity change is 2.9% [at 18.9 µM, active compounds read high]. In addition, the viability change, negative = cytotoxic in test [11] was 3.02% [at 15.8 µM].
Consider `CC(=O)OC(C)C[N+](C)(C)C` (configuration not stated), for which the Potency entry in test [1], in [19], in test [20], in [18], in test [3] and in test [4] was “inactive” throughout. The Potency entry in [16], in [5], in test [6], in test [7], in test [8] and in test [9] was “inactive” in each case. The Potency entry in test [10], in test [17], in test [12] and in test [13] was “inactive” in each case.
In the case of `CC(C)N(C)C`, the Potency result in test [1], in [2], in [18], in test [4], in [16] and in test [5] was “inactive” in each case. Besides, the Potency result in [6], in [7], in test [8], in test [9], in [10] and in test [17] was “inactive” in each case. The Potency entry in test [12] and in [13] was “inactive” in each case. The molecule was classed as inactive in test [14].
`CC(C)OC(=O)c1ccccc1C(=O)OC(C)C`: the Potency entry in [1], in [2], in test [18], in test [4], in test [16] and in test [5] was “inactive” each time. Moreover, the Potency entry in test [6], in [7], in [12] and in test [13] was “inactive” throughout. For the same molecule, the results for the Potency in test [10] and in [17] were 61.1 µM (active) and 43.3 µM (active), respectively. In addition, the molecule was classed as inactive in test [11] and in test [14].

Source of the values: PubChem BioAssay (Tox21).
